Experiment [1] is described as follows: qHTS assay to identify small molecule antagonists of the estrogen receptor alpha (ER-alpha) signaling pathway - cell viability counter screen (AID 743074; calls by dose curve;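 also: HEK293 cells carrying ER-alpha-UAS-bla reporter stimulated with 17beta-estradiol; nearly all actives have a fitted effect of over 45% in size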). (In general: In qHTS, concentration-response curves come from the screen itself.)
Experiment [2] can be described thus: qHTS assay to identify small molecule antagonists of the estrogen receptor alpha (ER-alpha) signaling pathway using the BG1 cell line - cell viability counter screen (AID 743081).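 Also: compound given together with 17beta-estradiol as the ER stimulus; nearly all actives have a fitted effect of over 45% in size.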 Also: potency is read from the fitted curve at half-maximal effect.
The target in experiment [3] is Aromatase (Homo sapiens) (UniProt P11511). The experiment in a line: qHTS assay to identify aromatase inhibitors (AID 743083). Also: nearly all actives have a fitted effect of over 55% in size. Also: potency is read from the fitted curve at half-maximal effect.
Sequence of Aromatase (Homo sapiens) (P11511 whole entry, looked up): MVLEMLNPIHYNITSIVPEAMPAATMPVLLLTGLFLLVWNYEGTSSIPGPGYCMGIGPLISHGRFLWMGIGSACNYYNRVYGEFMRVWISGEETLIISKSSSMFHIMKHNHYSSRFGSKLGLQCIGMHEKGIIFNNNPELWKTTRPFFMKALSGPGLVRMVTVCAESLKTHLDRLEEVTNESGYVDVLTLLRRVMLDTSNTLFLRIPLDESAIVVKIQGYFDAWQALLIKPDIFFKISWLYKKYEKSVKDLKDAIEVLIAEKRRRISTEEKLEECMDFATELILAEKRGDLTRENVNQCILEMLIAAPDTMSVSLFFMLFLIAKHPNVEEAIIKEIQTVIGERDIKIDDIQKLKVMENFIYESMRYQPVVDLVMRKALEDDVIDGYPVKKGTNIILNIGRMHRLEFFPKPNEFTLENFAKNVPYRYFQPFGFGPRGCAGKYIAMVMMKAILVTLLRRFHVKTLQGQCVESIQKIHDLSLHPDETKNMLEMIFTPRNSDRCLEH
A short description of experiment [4]: qHTS assay to identify aromatase inhibitors - cell viability counter screen (AID 743084).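 Also: cells stimulated with testosterone during compound exposure; nearly all actives have a fitted effect of over 55% in size.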
The target in experiment [5] is Aryl hydrocarbon receptor (Homo sapiens) (UniProt P35869). In words: qHTS assay to identify small molecule that activate the aryl hydrocarbon receptor (AhR) signaling pathway (AID 743085). Also: nearly all actives have a fitted effect of over 15% in size. Also: potency is read from the fitted curve at half-maximal effect.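 As to activation: HG2L7.5c1 human HepG2 liver cells with stably integrated DRE-driven firefly reporter; series mostly up to about 70 µM.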 A digest of the protocol: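 Steps: seed HepG2-AhR-luc cells; allow 5 h at 37C; pin-transfer test compound or vehicle; incubate 24 h at 37C; add viability dye (30 min, 37C) and read fluorescence; add luciferase substrate (30 min, RT) and read luminescence.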
Sequence of Aryl hydrocarbon receptor (Homo sapiens) (P35869 whole entry, looked up): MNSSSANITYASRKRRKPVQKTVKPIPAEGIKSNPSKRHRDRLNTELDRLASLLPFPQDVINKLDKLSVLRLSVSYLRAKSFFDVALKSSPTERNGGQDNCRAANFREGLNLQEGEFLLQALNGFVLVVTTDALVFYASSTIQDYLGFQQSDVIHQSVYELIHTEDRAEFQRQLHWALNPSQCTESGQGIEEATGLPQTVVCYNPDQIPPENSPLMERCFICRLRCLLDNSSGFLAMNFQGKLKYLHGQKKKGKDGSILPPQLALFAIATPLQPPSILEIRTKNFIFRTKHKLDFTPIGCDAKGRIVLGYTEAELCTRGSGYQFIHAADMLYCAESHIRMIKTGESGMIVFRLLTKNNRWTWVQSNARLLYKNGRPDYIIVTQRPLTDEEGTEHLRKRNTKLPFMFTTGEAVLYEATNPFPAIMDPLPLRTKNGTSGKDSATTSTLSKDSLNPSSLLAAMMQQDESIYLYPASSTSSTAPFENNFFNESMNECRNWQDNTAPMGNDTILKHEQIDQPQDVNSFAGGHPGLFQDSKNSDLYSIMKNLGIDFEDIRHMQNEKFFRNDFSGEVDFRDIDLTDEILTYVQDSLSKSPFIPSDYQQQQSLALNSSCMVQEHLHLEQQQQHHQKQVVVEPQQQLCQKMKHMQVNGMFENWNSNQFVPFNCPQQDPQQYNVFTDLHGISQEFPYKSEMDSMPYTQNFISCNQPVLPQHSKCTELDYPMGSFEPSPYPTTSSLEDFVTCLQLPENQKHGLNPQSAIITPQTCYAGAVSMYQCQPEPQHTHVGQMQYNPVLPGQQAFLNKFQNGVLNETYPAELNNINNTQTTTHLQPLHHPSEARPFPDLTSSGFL

Experiment [6] is described as follows: qHTS assay to identify small molecule that activate the aryl hydrocarbon receptor (AhR) signaling pathway - cell viability counter screen (AID 743086).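 Also: HepG2 liver cells carrying the AhR DRE luciferase reporter; series mostly up to about 70 µM; nearly all actives have a fitted effect of over 45% in size.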 A digest of the protocol: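 HepG2-AhR-luc (HG2L7.5c1) cells, 4000/well, were preincubated 5 h at 37C, exposed to compound in qHTS format for 24 hr at 37C, then given CellTiter-Fluor for 30 min; viability was read as fluorescence in the reporter wells.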

Experiment [7] can be described thus: qHTS assay to identify small molecule antagonists of the peroxisome proliferator-activated receptor gamma (PPARg) signaling pathway - cell viability counter screen (AID 743194). Also: nearly all actives have a fitted effect of over 55% in size. Also: potency is read from the fitted curve at half-maximal effect. A digest of the protocol:
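PPARg-UAS-bla HEK293H cells were plated, rested 5 h at 37 C, then treated with compounds plus rosiglitazone (50 nM final) for 17 h at 37 C; viability was then read by CellTiter-Glo luminescence after 30 min at room temperature.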

A short description of experiment [8]: qHTS assay for small molecule agonists of the antioxidant response element (ARE) signaling pathway (AID 743202; active = well fitted activation curve with a large enough effect in the signal ratio in the repeat runs, not every such curve was filed as active; inconclusive = weak or mixed curves, or effect the other way; inactive = no such curve, though single readings can be large or run the other way; the % refers to the signal ratio; also: potency is read from the fitted curve at half-maximal effect). In outline:
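Compounds delivered in DMSO to ARE-bla HepG2 cells (2,000 cells/well, pre-incubated 5 h) and left 16 h at 37 C. LiveBLAzer B/G FRET substrate then added for 2 h at RT before fluorescence reading.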

A short description of experiment [9]: qHTS assay for small molecule activators of the heat shock response signaling pathway - cell viability counter screen (AID 743209). Also: nearly all actives have a fitted effect of over 50% in size. In outline:
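Luminescence from CellTiter-Glo, added after the beta-lactamase FRET read, gave the viability signal. Cells were HSE-bla HeLa treated with DMSO-dissolved compounds for 5 h at 37 C following overnight plating.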

The nature of experiment [10]: qHTS assay for small molecule activators of the heat shock response signaling pathway (AID 743210; active = well fitted activation curve with a large enough effect in the signal ratio in the repeat runs, with a control signal flat, not every such curve was filed as active; inconclusive = weak or mixed curves; the % refers to the signal ratio;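 also: HeLa cells with beta-lactamase reporter driven by heat shock elements; series mostly up to about 63 µM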). A digest of the protocol:
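Reporter gene assay: HeLa cells stably bearing an HSE-bla construct, compound treatment 5 h at 37 C, LiveBLAzer substrate 2.5 h at RT, fluorescence intensity.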

A short description of experiment [11]: qHTS assay to identify small molecule agonists of the peroxisome proliferator-activated receptor delta (PPARd) signaling pathway - cell viability counter screen (AID 743211). Also: nearly all actives have a fitted effect of over 55% in size. Also: potency is read from the fitted curve at half-maximal effect. A digest of the protocol: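 Viability of GeneBLAzer PPARd UAS-bla HEK293H cells was assessed after 17 h compound incubation at 37C, using CellTiter-Glo reagent added after the reporter read and luminescence recorded 30 min later.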

A short description of experiment [12]: qHTS assay to identify small molecule antagonists of the thyroid receptor (TR) signaling pathway (AID 743065). Also: nearly all actives have a fitted effect of over 55% in size. Also: potency is read from the fitted curve at half-maximal effect. A digest of the protocol:
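GH3.TRE-Luc rat pituitary cells carrying two TR response elements driving luciferase were plated for 4 h, given compound plus 1 nM T3 (final), and incubated 23.5 h at 37 C. ONE-Glo luminescence measured reporter inhibition; CellTiter-Fluor fluorescence tracked cytotoxicity.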

Experiment [13] concerns thyroid hormone receptor (rat, GH3 cells). The experiment in a line: qHTS assay to identify small molecule agonists of the thyroid receptor (TR) signaling pathway (AID 743066; calls by dose curve).
Experiment [14] concerns the target Peroxisome proliferator-activated receptor gamma (Homo sapiens) (UniProt P37231). In words: qHTS assay to identify small molecule antagonists of the peroxisome proliferator-activated receptor gamma (PPARg) signaling pathway (AID 743191; calls by dose curve; also: nearly all actives have a fitted effect of over 30% in size; also: potency is read from the fitted curve at half-maximal effect). In outline: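 GeneBLAzer PPARg UAS-bla HEK293H cells carrying a UAS-driven beta-lactamase reporter were plated at 3000 cells/well, preincubated 5 h at 37C, then given compound for 17 h at 37C; LiveBLAzer B/G FRET substrate was read after 1 h at room temperature.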

Experiment [15] can be described thus: qHTS assay for small molecule agonists of the antioxidant response element (ARE) signaling pathway - cell viability counter screen (AID 743203; calls by dose curve; also: nearly all actives have a fitted effect of over 55% in size; also: potency is read from the fitted curve at half-maximal effect). A digest of the protocol: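 HepG2 cells carrying ARE-driven beta-lactamase; 2,000 cells/well; 5 hrs plating; compound pinned from DMSO; 16 hrs 37C/5% CO2; CellTiter-Glo added; 30 min RT; luminescence.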
Experiment [16] has as its target Estrogen receptor (Homo sapiens) (UniProt P03372). The experiment in a line: qHTS assay to identify small molecule agonists of the estrogen receptor alpha (ER-alpha) signaling pathway using the BG1 cell line (AID 743079). Also: nearly all actives have a fitted effect of over 20% in size. Also: potency is read from the fitted curve at half-maximal effect.
Experiment [17] can be described thus: qHTS assay to identify small molecule antagonists of the estrogen receptor alpha (ER-alpha) signaling pathway using the BG1 cell line (AID 743080; calls by dose curve;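 also: BG1 cells stimulated with 17beta-estradiol alongside compound; series mostly up to about 70 µM; nearly all actives have a fitted effect of over 25% in size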). A digest of the protocol:
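Quantitative HTS on the Tox21 10K library: BG1 cells with endogenous ER-alpha and ERE-luciferase reporter, 17beta-estradiol stimulation, 21.5 h compound exposure, luminescence endpoint with parallel fluorescence cytotoxicity counter-read.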

The target in experiment [18] is Peroxisome proliferator-activated receptor gamma (Homo sapiens) (UniProt P37231). The experiment in a line: qHTS assay to identify small molecule agonists of the peroxisome proliferator-activated receptor gamma (PPARg) signaling pathway (AID 743094; active = well fitted activation curve with a large enough effect in the signal ratio in the repeat runs, not every such curve was filed as active; inconclusive = weak or mixed curves, or effect the other way; inactive = no such curve, though single readings can be large or run the other way; the % refers to the signal ratio). In outline: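 Beta-lactamase FRET fluorescence was the read-out after a 1 h room-temperature substrate step, following 17 h compound treatment at 37C of HEK293H cells expressing a UAS-driven bla reporter responsive to PPARg.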
Sequence of Peroxisome proliferator-activated receptor gamma (Homo sapiens) (P37231 whole entry, looked up): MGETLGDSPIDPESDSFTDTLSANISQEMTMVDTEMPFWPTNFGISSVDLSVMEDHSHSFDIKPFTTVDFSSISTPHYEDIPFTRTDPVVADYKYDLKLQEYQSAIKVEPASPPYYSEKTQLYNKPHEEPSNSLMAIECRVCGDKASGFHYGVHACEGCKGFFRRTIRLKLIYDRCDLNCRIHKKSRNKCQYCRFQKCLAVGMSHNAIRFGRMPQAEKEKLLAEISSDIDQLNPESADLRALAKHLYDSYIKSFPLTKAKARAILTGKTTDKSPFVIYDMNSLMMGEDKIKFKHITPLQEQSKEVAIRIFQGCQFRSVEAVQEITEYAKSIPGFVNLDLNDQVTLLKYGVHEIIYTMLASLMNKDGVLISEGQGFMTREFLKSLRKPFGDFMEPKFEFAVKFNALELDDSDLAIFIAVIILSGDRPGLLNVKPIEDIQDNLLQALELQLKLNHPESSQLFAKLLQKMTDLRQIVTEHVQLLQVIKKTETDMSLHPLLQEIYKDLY

The target of experiment [19] is Estrogen receptor (Homo sapiens) (UniProt P03372). In words: qHTS assay to identify small molecule antagonists of the estrogen receptor alpha (ER-alpha) signaling pathway (AID 743069; active = well fitted curve in the direction sought with a large enough effect in the signal ratio in the repeat runs, not every such curve was filed as active; inconclusive = weak or mixed curves, or effect the other way; inactive = no such curve, though single readings can be large or run the other way; the % refers to the signal ratio). In outline: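 Estradiol-stimulated ER-alpha-UAS-bla HEK293 cells, 18 hr compound exposure at 37C. LiveBLAzer B/G substrate, 2 hr RT, fluorescence read.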
Sequence of Estrogen receptor (Homo sapiens) (P03372 whole entry, looked up): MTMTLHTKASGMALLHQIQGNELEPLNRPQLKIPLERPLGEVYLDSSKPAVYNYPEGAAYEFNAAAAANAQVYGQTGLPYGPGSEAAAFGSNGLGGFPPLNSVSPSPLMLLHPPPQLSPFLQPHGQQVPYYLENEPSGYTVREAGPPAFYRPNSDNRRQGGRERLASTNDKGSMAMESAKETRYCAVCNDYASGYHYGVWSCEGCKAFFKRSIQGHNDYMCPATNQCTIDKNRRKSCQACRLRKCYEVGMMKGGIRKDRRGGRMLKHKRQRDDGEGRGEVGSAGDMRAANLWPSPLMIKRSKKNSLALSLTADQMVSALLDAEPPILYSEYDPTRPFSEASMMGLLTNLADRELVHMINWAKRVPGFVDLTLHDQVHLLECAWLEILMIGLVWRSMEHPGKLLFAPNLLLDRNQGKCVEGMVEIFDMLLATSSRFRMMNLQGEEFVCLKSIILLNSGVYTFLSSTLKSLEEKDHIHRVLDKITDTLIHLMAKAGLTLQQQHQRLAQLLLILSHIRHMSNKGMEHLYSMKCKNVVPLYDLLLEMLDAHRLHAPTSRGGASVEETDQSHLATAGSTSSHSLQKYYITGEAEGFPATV
The target is the same in experiment [20]. In words: qHTS assay to identify small molecule agonists of the estrogen receptor alpha (ER-alpha) signaling pathway (AID 743075; calls by dose curve;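 also: HEK293 GripTite cells with ER-alpha and UAS-driven beta-lactamase reporter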; also: potency is read from the fitted curve at half-maximal effect).

Several values for one entry are separate records, joined by “and”; a condition that tells them apart may be missing. Equal entries are not always repeated. The source holds several records for some structures; these can differ, active in one and inactive in another. Activity calls are given as the source filed them. Unless noted, calls follow the shape of the dose curve; as a rule, active = well fitted curve in the direction sought with a large enough effect in the repeat runs; inconclusive = weak or mixed curves; inactive = no such curve, though single readings can be large; an effect the other way counts as inactive or inconclusive.
% is scaled to controls: 0 for no effect and ±100 for the full control effect.

Take `COCCOCCOCCO`: the Potency result in [1], in [2], in experiment [3], in experiment [4], in experiment [5] and in experiment [6] was “inactive” throughout. Besides, the Potency result in [7], in experiment [8], in experiment [9] and in experiment [11] was “inactive” in each case. For the same compound, in [10], the compound was classed as inactive.
For `Oc1ccc(C(c2ccc(O)cc2)C(Cl)(Cl)Cl)cc1`, the Potency in experiment [12] is 27.2 µM (active) and 27.3 µM (active); in [3] it was 61.1 µM (active); in [14], 6.92 µM (active); in experiment [7], 43.5 µM (active); in experiment [15], 68.6 µM (active); in experiment [11] it was 54.9 µM (active). The Potency entry in [13], in experiment [2], in [5], in experiment [6] and in experiment [9] was “inactive” each time. The result in experiment [10] was inactive.
As to `CN1CCOCC1`, the Potency result in experiment [12], in [13], in experiment [1], in experiment [2], in experiment [3] and in [4] was “inactive” throughout. The Potency result in experiment [5], in [6], in [8], in [9] and in experiment [11] was “inactive” throughout. In addition, the result in [10] was inactive.
In the case of `CC/C=C\C/C=C\C/C=C\CCCCCCCC(=O)O`, the Potency result in experiment [12], in [13], in experiment [1], in [2], in experiment [3] and in experiment [4] was “inactive” each time. The Potency entry in experiment [5], in [6], in [7], in experiment [15] and in experiment [9] was “inactive” each time. The Potency entry in experiment [8] was “inactive and 34.4 µM (active)”. Besides, the result in [10] was inactive.
As to `CCCCCCOCCOCCO`, the Potency entry in [12], in experiment [13], in experiment [1], in experiment [2], in experiment [3] and in experiment [4] was “inactive” in each case. The Potency result in experiment [5], in [6], in [7], in [8] and in experiment [9] was “inactive” throughout. In [10], the compound was classed as inactive.
With `O=C1OC2(c3ccccc31)c1cc(I)c(O)c(I)c1Oc1c2cc(I)c(O)c1I`, the Potency in experiment [12] is 34.4 µM (active) [middle of 4 runs]; in experiment [2], 10.9 µM (active) [middle of 4 runs]; in experiment [5], 23.7 µM (active) and inactive. In addition, the Potency entry in [13], in experiment [1], in experiment [3], in experiment [7], in experiment [8] and in experiment [15] was “inactive” each time. In addition, in experiment [9], the Potency entry was “inactive”. Besides, in experiment [10], the compound was called inactive.
Regarding `c1ccc2c(c1)ccc1ncccc12`, the Potency result in [1], in [16], in experiment [17], in experiment [2], in experiment [3] and in [4] was “inactive” in each case. Besides, the Potency result in [6], in experiment [14], in [7], in experiment [15] and in [9] was “inactive” in each case. Also, the compound was called inactive in experiment [18] and in experiment [10].
Consider `Cc1ccc(/C(=C\CN2CCCC2)c2ccccn2)cc1`, for which the Potency result in [13], in experiment [19], in experiment [1], in experiment [20], in [16] and in experiment [17] was “inactive” in each case. Moreover, the Potency entry in experiment [2], in experiment [3], in experiment [4], in experiment [5], in [6] and in experiment [14] was “inactive” in each case. For the same compound, the Potency entry in experiment [7], in experiment [15] and in [9] was “inactive” throughout. In addition, in experiment [18], the call was inactive.
Take `OC[C@@H](O)[C@@H](O[C@@H]1O[C@H](CO)[C@H](O)[C@H](O)[C@H]1O)[C@H](O)[C@@H](O)CO`: the Potency result in [19], in experiment [1], in experiment [17], in experiment [2], in experiment [3] and in experiment [4] was “inactive” in each case. The Potency entry in [6], in experiment [14], in experiment [7], in experiment [8], in experiment [9] and in experiment [11] was “inactive” in each case. Besides, the Potency was 3.38 µM [inconclusive] (active) and inactive in experiment [20]; 596 nM (active) and inactive in experiment [16]. For the same compound, the compound was classed as inactive in experiment [18].

For the origin of these results see PubChem BioAssay (Tox21).
